# The supplement of paper PMC9942566
# Structures can show the parent of a compound that is named as a salt. ± gives the standard deviation of the averaged measurements.
# Test system: Serratia marcescens K904 PosmB-luxCDABE reporter (pMQ747)
# Assay: PosmB-lux reporter fold induction (RLU/OD600 relative to no-compound control), highest over Biolog concentrations; higher = stronger reporter activation
# Conditions: Biolog plate: PM11; well positions: C1-4; ΔrcsB mutant CMS5177; 4 h
# Protocol: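 Serratia marcescens K904 (wild type) or its isogenic ΔrcsB mutant, carrying the Rcs-dependent PosmB-luxCDABE reporter plasmid pMQ747, was grown in LB at OD600 0.1 in Biolog Phenotype MicroArray plates PM11-20 for 4 h at 30-32°C. Each compound is present at 3-4 proprietary concentrations (not stated); per the Fig. S1 legend the value given is the highest fold over those wells. Three independent trials.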
row,Structure (SMILES),PosmB-lux reporter fold induction
1,Cc1c(N)nc([C@H](CC(N)=O)NC[C@H](N)C(N)=O)nc1C(=O)N[C@H](C(=O)N[C@H](C)[C@@H](O)[C@H](C)C(=O)N[C@H](C(=O)NCCc1nc(-c2nc(C(=O)NCCC[S+](C)C)cs2)cs1)[C@@H](C)O)[C@@H](OC1OC(CO)C(O)C(O)C1OC1OC(CO)C(O)C(OC(N)=O)C1O)c1cnc[nH]1 (stereo not given in full) [Bleomycin],0.988 ± 0.1

# Same assay, conditions: Biolog plate: PM11; well positions: G9-12; ΔrcsB mutant CMS5177; 4 h
row,Structure (SMILES),PosmB-lux reporter fold induction
1,O=[Te]([O-])[O-].[K+].[K+] [Potassium tellurite],1.14 ± 0.19

# Same assay, conditions: Biolog plate: PM13; well positions: A9-12; ΔrcsB mutant CMS5177; 4 h
row,Structure (SMILES),PosmB-lux reporter fold induction
1,[Cl][Ni][Cl] [Nickel chloride],1.06 ± 0.2

# Same assay, conditions: Biolog plate: PM13; well positions: B9-12; ΔrcsB mutant CMS5177; 4 h
row,Structure (SMILES),PosmB-lux reporter fold induction
1,CCn1cc(C(=O)O)c(=O)c2cc3c(cc21)OCO3 [Oxolinic acid],4.3 ± 0.48

# Same assay, conditions: Biolog plate: PM13; well positions: C9-12; ΔrcsB mutant CMS5177; 4 h
row,Structure (SMILES),PosmB-lux reporter fold induction
1,[K+].[K+].[O]=[Cr](=[O])([O-])[O-] [Potassium chromate],1.87 ± 0.86

# Same assay, conditions: Biolog plate: PM13; well positions: E5-8; ΔrcsB mutant CMS5177; 4 h
row,Structure (SMILES),PosmB-lux reporter fold induction
1,CN[C@@H]1[C@@H](O)[C@@H](O[C@@H]2[C@@H](O)[C@H](O[C@H]3O[C@H]([C@@H](C)O)[C@@H](O)[C@H](O)[C@H]3N)[C@@H](N)C[C@H]2N)OC[C@]1(C)O [Geneticin (G418)],1.34 ± 0.41

# Same assay, conditions: Biolog plate: PM14; well positions: B5-8; ΔrcsB mutant CMS5177; 4 h
row,Structure (SMILES),PosmB-lux reporter fold induction
1,CCCCc1ccc(C(=O)O)nc1 [Fusaric acid],1 ± 0.025

# Same assay, conditions: Biolog plate: PM14; well positions: B9-12; ΔrcsB mutant CMS5177; 4 h
row,Structure (SMILES),PosmB-lux reporter fold induction
1,O=[As]([O-])([O-])[O-].[Na+].[Na+].[Na+] [Sodium arsenate],0.724 ± 0.054

# Same assay, conditions: Biolog plate: PM14; well positions: C9-12; ΔrcsB mutant CMS5177; 4 h
row,Structure (SMILES),PosmB-lux reporter fold induction
1,N#CO [Sodium cyanate],1.38 ± 0.44

# Same assay, conditions: Biolog plate: PM14; well positions: D5-8; ΔrcsB mutant CMS5177; 4 h
row,Structure (SMILES),PosmB-lux reporter fold induction
1,O=C(O)CI [Iodoacetate],0.974 ± 0.21

# Same assay, conditions: Biolog plate: PM14; well positions: D9-12; ΔrcsB mutant CMS5177; 4 h
row,Structure (SMILES),PosmB-lux reporter fold induction
1,[Na+].[Na+].[O]=[Cr](=[O])([O-])[O][Cr](=[O])(=[O])[O-] [Sodium dichromate],1.03 ± 0.33

# Same assay, conditions: Biolog plate: PM14; well positions: G9-12; ΔrcsB mutant CMS5177; 4 h
row,Structure (SMILES),PosmB-lux reporter fold induction
1,O=[N+]([O-])[O-].[Na+] [Sodium nitrate],2.32 ± 0.21

# Same assay, conditions: Biolog plate: PM15; well positions: E9-12; ΔrcsB mutant CMS5177; 4 h
row,Structure (SMILES),PosmB-lux reporter fold induction
1,C[n+]1ccc(-c2cc[n+](C)cc2)cc1 [Methyl viologen],1.89 ± 0.16

# Same assay, conditions: Biolog plate: PM15; well positions: G5-8; ΔrcsB mutant CMS5177; 4 h
row,Structure (SMILES),PosmB-lux reporter fold induction
1,[N-]=[N+]=[N-] [Sodium azide],1.5 ± 0.15

# Same assay, conditions: Biolog plate: PM15; well positions: H1-4; ΔrcsB mutant CMS5177; 4 h
row,Structure (SMILES),PosmB-lux reporter fold induction
1,O=[N+]([O-])c1ncc[nH]1 [2-Nitroimidazole],1.51 ± 0.7

# Same assay, conditions: Biolog plate: PM16; well positions: C1-4; ΔrcsB mutant CMS5177; 4 h
row,Structure (SMILES),PosmB-lux reporter fold induction
1,CN(C)S(=O)(=O)N(SC(F)(Cl)Cl)c1ccccc1 [dichlofluanid],2.54 ± 1.7

# Same assay, conditions: Biolog plate: PM16; well positions: C9-12; ΔrcsB mutant CMS5177; 4 h
row,Structure (SMILES),PosmB-lux reporter fold induction
1,CCCCCCCCCCCCCCCC[n+]1ccccc1 [cetylpyridinium],1.77 ± 0.53

# Same assay, conditions: Biolog plate: PM16; well positions: D1-4; ΔrcsB mutant CMS5177; 4 h
row,Structure (SMILES),PosmB-lux reporter fold induction
1,"O=[N+]([O-])c1ccc(Cl)c([N+](=O)[O-])c1 [1-chloro-2,4-dinitrobenzene]",1.75 ± 0.99

# Same assay, conditions: Biolog plate: PM16; well positions: F1-4; ΔrcsB mutant CMS5177; 4 h
row,Structure (SMILES),PosmB-lux reporter fold induction
1,O=[Te]([O-])[O-].[K+].[K+] [potassium tellurite],1.28 ± 0.43

# Same assay, conditions: Biolog plate: PM16; well positions: F5-8; ΔrcsB mutant CMS5177; 4 h
row,Structure (SMILES),PosmB-lux reporter fold induction
1,O=[Se]([O-])[O-].[Na+].[Na+] [sodium selenite],1.25 ± 0.21

# Same assay, conditions: Biolog plate: PM17; well positions: A5-8; ΔrcsB mutant CMS5177; 4 h
row,Structure (SMILES),PosmB-lux reporter fold induction
1,NC(CCl)C(=O)O [b-chloro-L-alanine hydrochloride],1.04 ± 0.15

# Same assay, conditions: Biolog plate: PM17; well positions: B5-8; ΔrcsB mutant CMS5177; 4 h
row,Structure (SMILES),PosmB-lux reporter fold induction
1,CNC1CC(N)C(O)C(OC2OC(CO)C(O)C3OC4(OC(C(N)CO)C(O)C(O)C4O)OC23)C1O (stereo not given) [hygromycin B],1.37 ± 0.19

# Same assay, conditions: Biolog plate: PM17; well positions: C1-4; ΔrcsB mutant CMS5177; 4 h
row,Structure (SMILES),PosmB-lux reporter fold induction
1,Nc1ccncc1 [4-aminopyridine],1.95 ± 1.4

# Same assay, conditions: Biolog plate: PM17; well positions: D1-4; ΔrcsB mutant CMS5177; 4 h
row,Structure (SMILES),PosmB-lux reporter fold induction
1,CC1=C(C(=O)Nc2ccccc2)S(=O)(=O)CCO1 [oxycarboxin],1.01 ± 0.57

# Same assay, conditions: Biolog plate: PM17; well positions: D5-8; ΔrcsB mutant CMS5177; 4 h
row,Structure (SMILES),PosmB-lux reporter fold induction
1,"Nc1ncn[nH]1 [3-amino-1,2,4-triazole]",5.84 ± 4.5

# Same assay, conditions: Biolog plate: PM17; well positions: G1-4; ΔrcsB mutant CMS5177; 4 h
row,Structure (SMILES),PosmB-lux reporter fold induction
1,O=C(O)CCCc1ccc(N(CCCl)CCCl)cc1 [chlorambucil],1.28 ± 0.21

# Same assay, conditions: Biolog plate: PM18; well positions: C9-12; ΔrcsB mutant CMS5177; 4 h
row,Structure (SMILES),PosmB-lux reporter fold induction
1,Oc1c(Cl)c(Cl)c(Cl)c(Cl)c1Cl [pentachloro-phenol],0.784 ± 0.046

# Same assay, conditions: Biolog plate: PM18; well positions: E5-8; ΔrcsB mutant CMS5177; 4 h
row,Structure (SMILES),PosmB-lux reporter fold induction
1,[O-][I+3]([O-])([O-])O [sodium m-periodate],1.04 ± 0.24

# Same assay, conditions: Biolog plate: PM18; well positions: E9-12; ΔrcsB mutant CMS5177; 4 h
row,Structure (SMILES),PosmB-lux reporter fold induction
1,[Cl][Sb]([Cl])[Cl] [antimony (III) chloride],0.481 ± 0.06

# Same assay, conditions: Biolog plate: PM18; well positions: F1-4; ΔrcsB mutant CMS5177; 4 h
row,Structure (SMILES),PosmB-lux reporter fold induction
1,NNC(N)=O [semicarbazide],3.86 ± 1.5

# Same assay, conditions: Biolog plate: PM18; well positions: G1-4; ΔrcsB mutant CMS5177; 4 h
row,Structure (SMILES),PosmB-lux reporter fold induction
1,Oc1cc(Cl)ccc1Oc1ccc(Cl)cc1Cl [triclosan],1.05 ± 0.51

# Same assay, conditions: Biolog plate: PM18; well positions: G5-8; ΔrcsB mutant CMS5177; 4 h
row,Structure (SMILES),PosmB-lux reporter fold induction
1,"Nc1n[nH]c(N)n1 [3,5-diamino-1,2,4-triazole (Guanazole)]",12 ± 5.6

# Same assay, conditions: Biolog plate: PM18; well positions: H5-8; ΔrcsB mutant CMS5177; 4 h
row,Structure (SMILES),PosmB-lux reporter fold induction
1,Oc1ccccc1-c1ccccc1 [2-phenylphenol],1.22 ± 0.42

# Same assay, conditions: Biolog plate: PM18; well positions: H9-12; ΔrcsB mutant CMS5177; 4 h
row,Structure (SMILES),PosmB-lux reporter fold induction
1,CC1=CC(=O)c2c(O)cccc2C1=O [plumbagin],1.11 ± 0.53

# Same assay, conditions: Biolog plate: PM20; well positions: C5-8; ΔrcsB mutant CMS5177; 4 h
row,Structure (SMILES),PosmB-lux reporter fold induction
1,CN1[C@@H]2CC[C@H]1C[C@@H](OC(=O)C(CO)c1ccccc1)C2 (stereo not given in full) [atropine],1.49 ± 0.44

# Same assay, conditions: Biolog plate: PM20; well positions: F1-4; ΔrcsB mutant CMS5177; 4 h
row,Structure (SMILES),PosmB-lux reporter fold induction
1,O=c1cc(O)c2ccccc2o1 [4-hydroxyl-coumarin],1.62 ± 0.32

# Same assay, conditions: Biolog plate: PM20; well positions: G1-4; ΔrcsB mutant CMS5177; 4 h
row,Structure (SMILES),PosmB-lux reporter fold induction
1,O=C1C2CC=CCC2C(=O)N1SC(Cl)(Cl)Cl (stereo not given) [captan],1.72 ± 0.34

# Same assay, conditions: Biolog plate: PM20; well positions: G9-12; ΔrcsB mutant CMS5177; 4 h
row,Structure (SMILES),PosmB-lux reporter fold induction
1,Oc1cccc2cccnc12 [8-hydroxy-quinoline],1.84 ± 0.48

# Same assay, conditions: Biolog plate: PM20; well positions: H1-4; ΔrcsB mutant CMS5177; 4 h
row,Structure (SMILES),PosmB-lux reporter fold induction
1,O=C1C=C2C(=CCOC2O)O1 (stereo not given) [patulin],2.24 ± 1.1

# Same assay, conditions: Biolog plate: PM20; well positions: H5-8; ΔrcsB mutant CMS5177; 4 h
row,Structure (SMILES),PosmB-lux reporter fold induction
1,Cc1ccc(N(SC(F)(Cl)Cl)S(=O)(=O)N(C)C)cc1 [tolylfluanid],1.7 ± 0.64
